Source: PubChem BioAssay
Rows were chosen to be rich in hits. Some 7.4% of all compounds tested hit in one or more screens of this group.
SMN2 splice enh: qHTS Assay for Enhancers of SMN2 Splice Variant Expression. Potency, µM (titrated, usually from 46.1 µM), for the others: at the top dose activity change, positive = activation, usual class: activators. 210,000 compounds, 2.8% hits. HEK293 SMN2-luciferase splicing reporter, luminescence, 30-36 h; note: % of control where 0% means no effect; nearly all actives have a fitted effect of over 55% in size
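HEK293 cells carry an SMN2 […]–luciferase reporter in which exon 7 inclusion puts luciferase in frame. Cells were plated 10-12 h before compound addition, then incubated 30-36 h at 37C. ONE-Glo luminescence was read; sodium butyrate at 4.5 mM final served as control.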
Rab9 prom act: qHTS Assay for Rab9 Promoter Activators; Huh7 Rab9 promoter-luciferase reporter, luminescence, 24 h; Potency, µM (series often up to 9.22 µM), for the others: at the top dose activation, negative = inhibition, hits mostly activators; 320,000 compounds, 2.8% hits; note: % of control where 0% means no effect; nearly all actives have a fitted effect of over 60% in size
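Huh7 cells stably carrying Rab9 promoter–luciferase reporter, plated 1500 cells/well, compound added after 2 h and incubated 24 h at 37 °C; luciferase luminescence then read after 10 min with detection reagent.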
NPC1 promoter act: qHTS Assay for NPC1 Promoter Activators; Huh7 NPC1 promoter luciferase reporter, 24 h; Potency, µM (highest dose often 9.22 µM), for inactives: top-dose activation, usual class: activators; 320,000 compounds, 2.4% hits; note: % of control where 0% means no effect; nearly all actives have a fitted effect of over 60% in size
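Compounds in DMSO were transferred onto Huh7 NPC1-luciferase reporter cells pre-incubated 2 h; after 24 h at 37 °C, Amplite reagent was dispensed and luminescence recorded 10 min later.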
ELG1 genotoxic: qHTS screen for small molecules that induce genotoxicity in human embryonic kidney (HEK293T) cells expressing luciferase-tagged ELG1; Potency, µM (top dose mostly 46 µM), for the others: at the highest dose activity change, positive = activation, usual class: activators; HEK293T ELG1-luciferase reporter, luminescence, 16 h; AID 504466, 2011; 330,000 compounds, 1.3% hits; note: % of control where 0% means no effect; nearly all actives have a fitted effect of over 60% in size
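DMSO vehicle served as control against compound-treated ELG1-luciferase HEK293T cells; exposure lasted 16 hr at 37 °C and 5% CO2, followed by ONE-Glo luminescence detection after 30 min.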
KinaseGlo FLuc: Counterscreen for Luciferase (Kinase-Glo TM) Inhibition; Potency, µM (titrated, usually from 38.3 µM), for the others: top-dose activity change, negative = inhibition, most hits filed as inhibitors; Kinase-Glo luciferase, ATP luminescence, 8 min; 200,000 compounds, 0.28% hits; AID 1379, 2008; Luciferin 4-monooxygenase (Photuris pensylvanica), Q27757; note: % is set by controls: 0 for no effect and ±100 for the full control effect; nearly all actives have a fitted effect of over 60% in size
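Compound is pinned into ATP-containing buffer (10 uM ATP, imidazole pH 7.2, 7 mM MgCl2). Kinase-Glo luciferase reagent is then added. Light output is recorded following an 8-min room-temperature incubation.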
FLuc modulator: qHTS profiling assay for firefly luciferase inhibitor/activator using purifed enzyme and Km concentrations of substrates (counterscreen for miR-21 project) | Luciferin 4-monooxygenase (Photinus pyralis), P08659 | purified FLuc, Km substrates, luminescence inhibition | Potency, µM (doses to about 57.5 µM), inactives show at the top dose activity change, negative = inhibition, actives largely listed as inhibitors | 360,000 compounds, 6.9% hits | AID 588342, 2011;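 note: plate controls were vehicle for no effect and reference inhibitor for full effect; nearly all actives have a fitted effect of over 55% in size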
Target sequence (P08659 whole entry, looked up): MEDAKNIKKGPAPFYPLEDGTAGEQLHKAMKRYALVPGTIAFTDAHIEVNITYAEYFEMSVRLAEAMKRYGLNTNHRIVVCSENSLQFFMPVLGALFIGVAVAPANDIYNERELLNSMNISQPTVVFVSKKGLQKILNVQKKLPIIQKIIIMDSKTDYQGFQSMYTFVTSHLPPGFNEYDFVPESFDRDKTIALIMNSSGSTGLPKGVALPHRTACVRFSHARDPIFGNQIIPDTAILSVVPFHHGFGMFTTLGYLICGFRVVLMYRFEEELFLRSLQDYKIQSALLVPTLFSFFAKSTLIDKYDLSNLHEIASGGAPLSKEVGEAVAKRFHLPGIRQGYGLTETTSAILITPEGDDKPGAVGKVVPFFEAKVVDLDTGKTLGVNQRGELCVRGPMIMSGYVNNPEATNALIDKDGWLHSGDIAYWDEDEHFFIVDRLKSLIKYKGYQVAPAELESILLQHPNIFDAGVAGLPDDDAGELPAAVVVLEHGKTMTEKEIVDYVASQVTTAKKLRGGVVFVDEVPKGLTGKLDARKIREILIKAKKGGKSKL
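Purified P. pyralis luciferase, 10 nM final, with Km-level 10 uM D-luciferin and 10 uM ATP in 50 mM Tris acetate pH 7.5, 10 mM Mg acetate, 0.01% Tween-20, 0.05% BSA; 6-point qHTS titration about 60 µM downward; luminescence read.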
* = called active by the depositor; ? = inconclusive; . = no result shown; [ ] = remark or other dose. Calls come from the whole dose curve; as a rule, active = well fitted curve in the direction sought with a large enough effect; inconclusive = small, poorly fitted or top-dose-only effect, or another doubt; inactive = no such curve, though single readings can be large; an effect the other way counts as inactive or inconclusive. Potency is the fitted concentration of half-maximal effect.

SMILES | SMN2 splice enh | Rab9 prom act | NPC1 promoter act | ELG1 genotoxic | KinaseGlo FLuc | FLuc modulator
Cc1cccc(-n2ncc3c(Nc4ccc(F)cc4)ncnc32)c1 | 11µM* | 2.5µM* | ? | 15µM* | 1% | ?
COc1cccc([C@@H]2Oc3ccc(OC)cc3C(=O)[C@H]2OC(=O)NS(=O)(=O)c2ccc(C)cc2)c1 | 11µM* | . | . | . | 0% | .
Fc1ccc(N2CCN(c3nc4ccccc4c4nc(-c5ccccc5)nn34)CC2)cc1 | -4% | . | . | . | . | 1%
O=C(NNC(=O)c1cc2ccccc2cc1O)c1cccs1 | . | 3.5µM* | 3.2µM* | ? | . | 12µM*
CCN(CC)C(=O)C1CCCc2c1[nH]c1ccc(Cl)cc21 (configuration not stated) | 3.5µM* | 16% | -5% | -5% | 1% | 1%
COc1ccccc1NC(=O)COC(=O)/C=C/c1ccc2c(c1)OCO2 | -1% | 12% | 11% | ? | -5% | 11µM*
C(=N\Nc1nncc2ccccc12)/c1ccccn1 | . | ? | ? | 0.37µM* | . | 1.7µM*
NC(=O)c1ccccc1OCC(=O)Nc1ccc(Cl)c(Cl)c1 | . | 0.35µM* | 0.35µM* | 1.2µM* | . | 0.67µM*
Cc1ccc(C)c(NC(=O)Cn2c(SCC(=O)NCc3ccccc3)nc3ccccc32)c1 | . | . | . | . | . | -5%
COc1cc(/C=N/NC(=O)c2cc3c(ccc4ccccc43)o2)cc(OC)c1O | . | -4% | -2% | 0% | . | 4.8µM*
CCOC(=O)C1CCCN(C2=NC(=O)/C(=C/c3ccc(OC)cc3)S2)C1 (configuration not stated) | . | 2% | -1% | 0% | . | -11%
CC(=O)c1ccccc1NC(=O)c1ccc2c(c1)NC(=O)C(C)S2 (configuration not stated) | . | ? | ? | ? | . | 15µM*
COC(=O)C(Cc1c[nH]c2ccccc12)NC(=O)CNC(C)=O (configuration not stated) | -17% | -1% | -6% | -8% | 2% | 16%
CC(C)OCCCN1C(=O)c2[nH]nc(-c3ccccc3O)c2C1c1ccccc1F (configuration not stated) | -5% | . | . | . | . | -2%
COc1ccc(Cc2nc3ccc(C(=O)NCCc4ccccc4)cc3o2)cc1 | . | . | . | . | . | 4%
CC(=O)c1cccc(Nc2nc(-c3ccccc3)cs2)c1 | 11µM* | 1.3µM* | 3.2µM* | ? | 5% | 3.4µM*
Cc1ccc(/C=N/NC(=S)N2CCOCC2)cc1 | 34% | 5% | 12% | ? | -6% | 15µM*
CNC(=S)Nc1ccc(-c2nc3ccc(C)cc3s2)cc1 | 11µM* | 0.4µM* | 0.79µM* | ? | -2% | 1.3µM*
O=C(Nc1ccc(Cc2ccc(NC(=O)N3CCOCC3)cc2)cc1)N1CCOCC1 | 0% | -2% | -1% | 15% | -4% | ?
COc1cc(OC)cc(-c2nnc(SCc3c(F)cccc3Cl)o2)c1 | 21% | 3.5µM* | 3.2µM* | ? | 0% | ?
COc1ccccc1N/N=C(\C#N)C(=N)N1CCOCC1 | ? | 11% | 3% | 0% | -1% | -6%
Cc1ccc(SCCN2CCC(C)CCC2=O)cc1 (configuration not stated) | . | ? | 4µM* | ? | . | 19µM*
CCOc1cccc(C(=O)NC(=S)Nc2ccccc2)c1 | 11µM* | ? | ? | ? | 1% | 6.7µM*
CCCc1cc2c(=O)c(-c3ccc4c(c3)OCCO4)c(C)oc2cc1OS(C)(=O)=O | -74% | 2% | -1% | -9% | 6% | -7%
N#Cc1c(C#N)c(-c2ccccc2)n(-c2ccc(C(=O)O)cc2)c1N | -13% | 2% | 0% | 0% | -1% | 1%
SMILES | SMN2 splice enh | Rab9 prom act | NPC1 promoter act | ELG1 genotoxic | KinaseGlo FLuc | FLuc modulator
O=C(O)c1cc(-c2ccc(/C=C3\NC(=O)N(c4ccccc4)C3=O)o2)ccc1Cl | . | 28% | 20% | 4% | . | ?
CCOc1ccccc1NC(=O)Cn1c(=O)n(-c2ccc(C)c(C)c2)c(=O)c2c(C)c(C(=O)N(C)C)sc21 | . | . | . | . | . | -2%
COc1ccc(-c2nnc(SCC(=O)c3ccc[nH]3)o2)cc1 | 8.9µM* | 1.6µM* | 3.2µM* | ? | -11% | 4.3µM*
CCC(C)(C)NC(=O)CCCSc1nc2ccccc2s1 | ? | ? | ? | 12% | -2% | 24µM*
COc1cccc(/C=N/NC(=O)c2cnn(-c3ccccc3)c2N)c1 | . | ? | ? | -2% | . | 12µM*
CCOC(=O)c1cc(-c2ccc(N)cc2)sc1N | 11µM* | 2.2µM* | 2.8µM* | 7.3µM* | -2% | 15µM*
CCOc1ccc2nc(Cl)sc2c1 | 10% | 4% | 1% | 0% | 2% | -11%
O=C(Nc1ccc2oc(-c3cccnc3)nc2c1)c1ccccc1F | 5% | . | . | . | . | ?
C[C@@](O)(CNS(=O)(=O)c1ccccc1)c1ccccc1 | -15%[9.22 µM] | . | . | . | -4%[7.66 µM] | .
Cc1noc(NS(=O)(=O)c2ccc(N/C=C\C(=O)c3ccc4c(c3)OCO4)cc2)c1C | -11% | -1% | -1% | 9% | 5% | 9.5µM*
CC(=O)c1sc(NC(=O)C(C)(C)C)nc1C | -8% | 1% | -2% | 2% | -1% | -2%
CCCSc1ncc(Cl)c(C(=O)Nc2c(C(=O)c3ccc(C)cc3)oc3ccccc23)n1 | 9% | . | . | . | . | 1%
O=C(Nc1cccc(F)c1)N1CCCC2(CCN(S(=O)(=O)c3ccccc3)CC2)C1 | 0% | . | . | . | -3% | .
Cc1cc(C(=O)CSc2nnc(-c3cccs3)o2)c(C)n1-c1ccccc1 | -42% | -12% | -5% | -6% | 3% | 6.7µM*
O=C(O)Cc1sc(N/N=C\c2ccccc2)nc1-c1ccccc1 | 16% | 12% | 7% | 0% | -4% | 24µM*
COCC1CCN(C(=O)c2cc(COc3cc(C)c(Cl)c(C)c3)on2)C1 (configuration not stated) | . | 4.5µM* | ? | 6%[9.26 µM] | . | 17µM*
COc1ccc(C(=O)/C=C/Nc2cc(C)on2)cc1 | 25% | 2.5µM* | 2.2µM* | 6.5µM* | -3% | 6µM*
CCOc1ccc(Br)cc1C(=O)N/N=C/c1cccnc1 | . | -5% | 2% | 3% | . | -6%
Cc1csc(NC(=O)[C@@H](NC(=O)c2ccccc2)C(C)C)n1 | -5% | -7% | -1% | 9% | 1% | -1%
COc1ccc(C(=O)NCCSC2CCCCC2)cc1 | 16µM* | ? | ? | ? | -1% | 13µM*
CCOc1ccc(OCC(=O)c2c(O)c3ccccc3oc2=O)cc1 | 8% | -3% | 0% | 6% | -5% | ?
Cc1noc(/C=C/c2ccccn2)c1[N+](=O)[O-] | . | -16% | -29% | -32% | . | ?
